These results are taken from PubChem BioAssay (NCI).

About 83,000 compounds went through this panel and 20% of them were active in at least one assay; those are over-represented in the sample as a whole.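 Assay: single dose, 48 h. Readout: percent growth (0 = no net growth; negative = cell death). Active: <10.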 A number with no mark means an inactive call. The source made the active and inactive calls.

What all share (assay): NCI-60 one-dose screen, 48 h (100 = growth as untreated, 0 = no growth, -100 = all killed)
Conditions in all cases: 10 µM unless noted

Assay [1] concerns HCT-15 colon.
For assay [2], the system named is HT29 colon.
Assay [3] has as its system SNB-75 CNS.
The test system of assay [4] is SNB-19 CNS.
Assay [5] relates to U251 CNS.
Assay [6] relates to PC-3 prostate.
Assay [7] deals with SK-MEL-5 melanoma.
The subject of assay [8] is UACC-62 melanoma.
The test system of assay [9] is LOX IMVI melanoma.
In assay [10] the test system is SK-MEL-28 melanoma.
The subject of assay [11] is SK-MEL-2 melanoma.
The subject of assay [12] is EKVX NSCLC.
Assay [13] relates to SN12C renal.
In assay [14] the test system is UO-31 renal.
Assay [15] deals with TK-10 renal.
Assay [16] has as its system ACHN renal.
Assay [17] relates to CAKI-1 renal.
Assay [18] has as its system A498 renal.
Assay [19] relates to CCRF-CEM leukemia.
In assay [20] the test system is MOLT-4 leukemia.

`CSc1ccc(C(=NNS(=O)(=O)c2ccc(C)cc2)c2ccc(Cl)cc2)cc1`: the growth was 101% in [1]; 99.8% in [2]; 85.4% in assay [3]; 105% in assay [4]; 103% in [5]; 86.4% in assay [6]. Besides, the growth in assay [7] is 99.3%; in assay [8], 90.1%; in [9] it was 106%; in assay [10], 102%; in assay [11], 95.9%; in assay [12] it was 98.2%. The growth in [13] is 92.7%; in assay [14] it was 81.8%; in assay [15] it was 104%; in [16], 105%; in [17], 86.2%; in [18], 96.5%. For the same compound, the growth was 97.7% in assay [19] and 98.6% in assay [20].

As to `C#CCN(C)CCCOc1ccc(NC(=O)CCCCCCC(=O)NO)cc1Cl`, the growth in assay [1] is 64.9%; in assay [2] it was 10.5%; in assay [3], 26.3%; in assay [4], 30.3%; in assay [5] it was 8.98% (active); in assay [6] it was 26.5%. The growth was -4.82% (active) in [7]; -28.9% (active) in assay [8]; -61.4% (active) in [9]; 27.1% in assay [10]; 32.7% in assay [11]; 51.5% in [12]. The growth in assay [13] was 41.2%; in assay [14] it was 26.3%; in assay [15], 1.34% (active); in assay [16], 20.3%; in [17], 17.9%; in [18] it was -12.1% (active). The growth was 15.5% in assay [19] and 16.9% in assay [20].

Take `Nc1cc(C(=O)N/N=C\c2ccc(OC(F)F)c(OC3CCCC3)c2)nn1CC(O)c1ccccc1` (stereo not given): the growth in assay [1] is 99.1%; in [2], 98.2%; in [3], 84.1%; in assay [4], 96.4%; in [5] it was 94.7%; in assay [6], 80.7%. Further, the growth in assay [7] is 97.1%; in assay [8], 89.4%; in [9], 99.1%; in assay [10], 115%; in assay [11], 101%; in assay [12], 104%. Also, the growth in assay [13] was 105%; in assay [14] it was 76.5%; in [15] it was 112%; in [16], 105%; in assay [17], 81.9%; in [18], 100%. Also, the results for the growth in [19] and in assay [20] were 92.3% and 78.5%, respectively.

As for `CCOP(=O)(OCC)OC[C@]12CC[C@@H](C)[C@H](C)C1C1=CC[C@@H]3[C@@]4(C)CCCNC(C)(C)[C@@H]4CC[C@@]3(C)[C@]1(C)CC2` (stereo not given in full), the growth in assay [1] is -8.25% (active); in [2], -30.6% (active); in assay [3], 66.8%; in assay [4], 17%; in assay [5], -59.1% (active); in assay [6], 10.9%. Also, the growth in assay [7] is -8.29% (active); in assay [8], -12.6% (active); in assay [9] it was -86.3% (active); in assay [10], -2.47% (active); in assay [11], 109%; in assay [12], 36.8%. The growth is 40.1% in assay [13]; 21.1% in assay [14]; 61.2% in [15]; 34.4% in assay [16]; 13% in [17]; 66.3% in [18]. The growth in [19] was -33.3% (active); in [20], -69.1% (active).

Regarding `CCOC(=O)c1ccc(NC2=C(Cl)C(=O)c3nc(C)ccc3C2=O)cc1`, the growth in assay [1] is -48.5% (active); in [2] it was 71.5%; in assay [3] it was 70.1%; in [4], 68.1%; in assay [5], 63.8%; in assay [6], 48%. The growth in [7] is 63.6%; in [8], 55.5%; in assay [9], 0.747% (active); in assay [10], 55.2%; in assay [11], 78.2%; in [12], 68.4%. Further, the growth in assay [13] was 75.8%; in assay [14] it was 2.37% (active); in assay [15] it was 99.4%; in assay [16] it was -9.88% (active); in assay [17], 75.4%; in assay [18], 68.3%. The results for the growth in [19] and in assay [20] were 6.88% (active) and 16.3%, respectively.

Regarding `Brc1ccc(-c2cc(-c3ccc4c(c3)OC=CO4)n[nH]2)s1`, the growth in assay [1] was 61.9%; in assay [2], 74.1%; in assay [3] it was 74%; in assay [4], 91.7%; in assay [5] it was 88.8%; in [6], 101%. The growth is 89.4% in assay [7]; 83.2% in assay [8]; 89.9% in assay [9]; 91.6% in assay [10]; 97.3% in assay [11]; 74.6% in [12]. In addition, the growth in [13] is 99.1%; in assay [14] it was 87.7%; in assay [15] it was 149%; in assay [16], 97.7%; in assay [17] it was 62.9%; in assay [18], 90.7%. Besides, the growth was 79.4% in assay [19] and 72.6% in assay [20].

`CCCCc1nc2c(N)nc3ccccc3c2n1Cc1ccc(OC)cc1`: the growth in assay [1] is 58.3%; in [2], 32.9%; in [3], 66.2%; in assay [4] it was 76%; in assay [5] it was 67.9%; in assay [6], 43.5%. The growth is 47.3% in [7]; 68.2% in assay [8]; 75% in [9]; 90.2% in assay [10]; 71.6% in assay [11]; 58.5% in assay [12]. For the same compound, the growth in [13] was 71.5%; in [14], 40.2%; in [15], 68.3%; in assay [16] it was 76.9%; in [17], 52.2%; in [18], 35.7%. For the same compound, the figures for the growth in assay [19] and in assay [20] were 60.2% and 36.8%, respectively.

As for `NS(=O)(=O)c1nnc(/N=C/c2c(O)[nH]c3ccccc23)s1`, the growth was 102% in assay [1]; 105% in assay [2]; 81.2% in [3]; 105% in assay [4]; 99.9% in [5]; 89.3% in [6]. In addition, the growth is 98.5% in assay [7]; 97% in assay [8]; 100% in [9]; 114% in assay [10]; 114% in [11]; 84.2% in [12]. Moreover, the growth is 101% in [13]; 72.5% in assay [14]; 142% in assay [15]; 93.7% in [16]; 86.5% in assay [17]; 107% in assay [18]. Besides, the growth was 106% in assay [19] and 126% in assay [20].
